According to PubChem BioAssay (NCATS):
Where “and” joins values, the source holds several entries; their conditions need not be identical. Identical values can stand only once. Records with an inconclusive call do not appear. Entries that show only a call come without a potency. Some structures have more than one record in an assay (separate samples or runs), and their calls can disagree. Calls of active or inactive are those of the source. Unless noted, calls come from the whole dose curve; as a rule, active = well fitted curve in the direction sought with a large enough effect; inconclusive = small, poorly fitted or top-dose-only effect, or another doubt; inactive = no such curve, though single readings can be large; an effect the other way counts as inactive or inconclusive.

Experiments:
[1] = Primary qHTS for inhibitors of nuclear receptor binding SET domain protein 2 (NSD2) in an isogenic RCH-ACV NSD2 p.E1099K mutant (9B) (AID 1645876); note: nearly all actives have a fitted effect of over 70% in size; note: potency is the fitted concentration of half-maximal effect
[2] = Primary qHTS for inhibitors of nuclear receptor binding SET domain protein 2 (NSD2) in an RCH-ACV wild type WT cells (2C) (AID 1645877); note: nearly all actives have a fitted effect of over 70% in size; note: potency is the fitted concentration of half-maximal effect
[3] = target: Catechol O-methyltransferase (Homo sapiens) (UniProt P21964); test: Confirmatory Screen for Target Class Profiling of Small Molecule Inhibitors of Methyltransferases (AID 1745852; calls by dose curve; note: potency is the fitted concentration of half-maximal effect); settings: MTase-Glo luminescence, SAH detection, recombinant enzyme; measured here: COMT max response; stronger effect = lower value
Chain of Catechol O-methyltransferase (Homo sapiens) (P21964 whole entry, looked up): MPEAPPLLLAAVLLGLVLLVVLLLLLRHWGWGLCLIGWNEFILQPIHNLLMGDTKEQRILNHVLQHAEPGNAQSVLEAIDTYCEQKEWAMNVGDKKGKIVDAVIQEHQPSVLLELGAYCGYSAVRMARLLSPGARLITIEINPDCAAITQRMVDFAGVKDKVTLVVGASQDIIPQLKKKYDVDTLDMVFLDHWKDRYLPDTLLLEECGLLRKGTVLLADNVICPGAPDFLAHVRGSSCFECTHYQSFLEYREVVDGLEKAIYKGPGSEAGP

[4] = target: Guanidinoacetate N-methyltransferase (Homo sapiens) (UniProt Q14353); test: as above; settings: MTase-Glo luminescence, SAH detection, recombinant enzyme
[5] = target: Nicotinamide N-methyltransferase (Homo sapiens) (UniProt P40261); test: as above; settings: MTase-Glo luminescence, SAH detection, recombinant enzyme; measured here: NNMT max response; stronger effect = lower value
Chain of Nicotinamide N-methyltransferase (Homo sapiens) (P40261 whole entry, looked up): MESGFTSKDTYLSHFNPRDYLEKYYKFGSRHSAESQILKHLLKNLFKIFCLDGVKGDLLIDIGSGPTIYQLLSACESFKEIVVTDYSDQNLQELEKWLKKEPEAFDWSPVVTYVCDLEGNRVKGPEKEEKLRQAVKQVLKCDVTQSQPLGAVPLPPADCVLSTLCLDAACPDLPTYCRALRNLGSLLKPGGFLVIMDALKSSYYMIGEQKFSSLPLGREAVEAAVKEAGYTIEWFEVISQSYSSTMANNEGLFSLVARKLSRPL

[6] = target: Phenylethanolamine N-methyltransferase (Homo sapiens) (UniProt P11086); test: as above; settings: MTase-Glo luminescence, SAH detection, recombinant enzyme; measured here: PNMT max response; stronger effect = lower value
Chain of Phenylethanolamine N-methyltransferase (Homo sapiens) (P11086 whole entry, looked up): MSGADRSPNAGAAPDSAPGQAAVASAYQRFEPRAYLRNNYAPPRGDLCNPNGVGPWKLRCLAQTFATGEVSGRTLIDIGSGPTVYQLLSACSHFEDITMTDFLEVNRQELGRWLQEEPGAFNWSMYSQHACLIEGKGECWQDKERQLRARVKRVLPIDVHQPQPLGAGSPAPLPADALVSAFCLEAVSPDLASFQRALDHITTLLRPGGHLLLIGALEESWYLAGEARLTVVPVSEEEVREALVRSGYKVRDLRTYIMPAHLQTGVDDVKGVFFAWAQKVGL

[7] = target: Glutathione peroxidase 1 (Homo sapiens) (UniProt P07203); test: Primary qHTS Assay for Inhibitors of Recombinant Selenoprotein Glutathione Peroxidase 1 (GPX1) (AID 1845191); note: nearly all actives have a fitted effect of over 65% in size; note: potency is the fitted concentration of half-maximal effect
Chain of Glutathione peroxidase 1 (Homo sapiens) (P07203 whole entry, looked up): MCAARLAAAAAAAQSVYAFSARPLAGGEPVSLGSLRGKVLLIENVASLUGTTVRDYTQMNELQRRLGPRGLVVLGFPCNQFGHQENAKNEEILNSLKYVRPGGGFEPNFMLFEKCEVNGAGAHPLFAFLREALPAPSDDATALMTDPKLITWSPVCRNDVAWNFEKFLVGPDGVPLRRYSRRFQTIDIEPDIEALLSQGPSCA
Outline: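 10 nM GPX1 + cpd, 30 min RT; start w/ 1 mM GSH, 0.5 mM cumene hydroperoxide, 0.5 mM NADPH, 100 nM GR, 0.01% BSA; buffer 50 mM Tris-HCl pH 7.5, 2 mM EDTA, 150 mM NaCl; Fl 340/450, 0 & 15 min.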

[8] = target: Phospholipid hydroperoxide glutathione peroxidase GPX4 (Homo sapiens) (UniProt P36969); test: Primary qHTS Assay for Inhibitors of Recombinant Selenoprotein Glutathione Peroxidase 4 (GPX4) (AID 1845192); note: nearly all actives have a fitted effect of over 65% in size
Chain of Phospholipid hydroperoxide glutathione peroxidase GPX4 (Homo sapiens) (P36969 whole entry, looked up): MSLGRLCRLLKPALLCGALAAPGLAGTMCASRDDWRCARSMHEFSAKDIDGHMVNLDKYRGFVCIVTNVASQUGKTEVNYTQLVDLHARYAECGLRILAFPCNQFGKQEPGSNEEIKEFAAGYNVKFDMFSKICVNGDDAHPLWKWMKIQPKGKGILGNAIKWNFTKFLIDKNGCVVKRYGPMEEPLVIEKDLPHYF
Outline: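 NADPH consumption, followed by fluorescence at 340/450 nm between 0 and 15 min, reports GPX4 activity via coupled glutathione reductase (100 nM). Enzyme 200 nM was pre-exposed to compound 30 min; 0.5 mM cumene hydroperoxide and 1 mM GSH served as substrates.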

[9] = target: Luciferin 4-monooxygenase (Photinus pyralis) (UniProt P08659); test: Primary firefly luciferase (FLuc) qHTS assay for identification of artifact compounds. (AID 1845220); note: nearly all actives have a fitted effect of over 60% in size; note: potency is the fitted concentration of half-maximal effect
Outline: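 Compounds sat 15 min at room temperature with 10 uM luciferin and 10 uM ATP (pH 7.6 Tris acetate). Firefly luciferase (10 nM final) was then added, and luminescence was read 5 min later. Data normalized to no-enzyme and DMSO controls were Hill-fitted.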

[10] = Primary fluorescence-based thiol-reactive (MSTI) qHTS assay for identification of artifact compounds. (AID 1845221); note: nearly all actives have a fitted effect of over 65% in size; note: potency is the fitted concentration of half-maximal effect
Outline: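 One-hour, room-temperature, dark incubation of compound with 4 uM MSTI in PBS (pH 7.4, 2% DMSO) precedes a fluorescence read at 525 nm excitation, 598 nm emission; Hill-equation fitting yields concentration-response values.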

[11] = test system: Nanoluciferase (engineered Oplophorus gracilirostris luciferase); test: Primary Nanoluciferase (NLuc) qHTS assay for identification of artifact compounds. (AID 1845222); note: potency is the fitted concentration of half-maximal effect
Outline: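 Luminescence from secreted NLuc (filtered, 1:55-diluted S16 cell medium) read 5 min after Nano-Glo substrate; compounds preincubated 15 min, RT. Hill fits of inhibition normalized to DMSO and no-enzyme.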

[12] = NCATS anti-infectives library activity on the primary C. elegans qHTS viability assay (AID 1745855; calls by dose curve; note: potency is the fitted concentration of half-maximal effect)
Outline: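 Viability is taken from GFP fluorescence of PE254-GFP-FLuc C. elegans imaged by laser cytometry over 7 days. Ten L1 worms per well grow at 21 °C on TOP10 E. coli capsules with titrated compound; levamisole marks toxicity.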

[13] = target: Metallo-beta-lactamase type 2 (Klebsiella pneumoniae) (UniProt C7C422); test: qHTS to identify inhibitors of the New Delhi Metallo-beta-lactamase (NDM): assay validation screen against the NCATS LOPAC Collection (AID 1794843);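 note: nitrocefin turnover by NDM-1 measured as 485 nm absorbance at plateau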
Chain of Metallo-beta-lactamase type 2 (Klebsiella pneumoniae) (C7C422 whole entry, looked up): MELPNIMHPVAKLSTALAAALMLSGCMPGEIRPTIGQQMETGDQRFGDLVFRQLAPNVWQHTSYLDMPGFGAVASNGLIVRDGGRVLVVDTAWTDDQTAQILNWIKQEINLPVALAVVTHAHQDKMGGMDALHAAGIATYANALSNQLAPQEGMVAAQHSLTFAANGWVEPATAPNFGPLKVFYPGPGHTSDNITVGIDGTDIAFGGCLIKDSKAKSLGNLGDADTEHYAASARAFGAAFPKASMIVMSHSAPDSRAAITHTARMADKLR
Outline: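 Enzyme 2 nM final, 50 mM HEPES pH 7.0, 1 uM ZnSO4, 0.01% Tween20; cpds in DMSO, preincub w/ enzyme; + nitrocefin (50 uM stock); A485 at plateau; no-enzyme column as blank.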

[14] = activity change, negative = inhibition: at 57.3 µM (top of the series) unless noted

SMILES: N#Cc1c(O)c2c(-c3ccc(-c4ccccc4O)cc3)csc2[nH]c1=O
- Potency [1]: inactive
- Potency [2]: inactive
- activity [3]: 1.41%
- activity change, negative = inhibition [4, 14]: 0%
- activity [5]: -31.1%
- activity [6]: -7.68%
- Potency [7]: 12.8 µM (active) and inactive
- Potency [8]: inactive
- Potency [9]: inactive
- Potency [10]: inactive

SMILES: CCn1cc(-c2ccnc3[nH]c(-c4cccc(CN(C)C)c4)cc23)c(-c2ccc(NC(=O)N(C)C)cc2)n1
- Potency [1]: 112 nM (active) and 1.86 µM (active)
- Potency [2]: 36.6 nM (active) and 37.2 nM (active)
- activity [3]: -5.39% and -8.37%
- activity change, negative = inhibition ([4]; at 29.8 µM (top of the series)): 2.9%
- activity change, negative = inhibition ([4]; at 57.3 µM (top of the series)): -1.45%
- activity [5]: -7.11% and -33%
- activity [6]: -1.24% and -20%
- Potency [7]: inactive
- Potency [8]: inactive
- Potency [9]: inactive
- Potency [10]: inactive
- Potency [11]: inactive

SMILES: CCS(=O)(=O)c1cccc(-c2cc(C(=O)NC3CCN(C)CC3)c(C)c3[nH]c4ncc(C)cc4c23)c1
- Potency [1]: 113 nM (active) and 166 nM (active)
- Potency [2]: 35.8 nM (active) and 41.7 nM (active)
- activity [3]: -16.8% and -13.7%
- Potency [4, 14]: 18.8 µM (active)
- activity change, negative = inhibition [4, 14]: -3.37%
- activity [5]: -55.9% and -55.5%
- activity [6]: -15.8% and -17.5%
- Potency [7]: inactive
- Potency [8]: inactive
- Potency [9]: inactive
- Potency [10]: inactive
- Potency [11]: inactive

SMILES: CCn1nnc2c(N3CCOCC3)nc(-c3ccc(NC(=O)Nc4ccc(C(=O)N5CCN(C)CC5)cc4)cc3)nc21
- Potency [1]: 18.3 nM (active) and 41.7 nM (active)
- Potency [2]: 46.1 nM (active) and 59 nM (active)
- activity [3]: -6.26%
- activity change, negative = inhibition [4, 14]: 0%
- activity [5]: -65.9%
- activity [6]: -1.56%
- Potency [7]: inactive
- Potency [8]: inactive
- Potency [9]: inactive
- Potency [10]: inactive
- Potency [11]: inactive

SMILES: COc1cc2c(NC3CCN(C(C)C)CC3)nc(C3CCCCC3)nc2cc1OCCCN1CCCC1
- Potency [1]: 9.16 µM (active) and 8.33 µM (active)
- Potency [2]: 11.5 µM (active) and 6.61 µM (active)
- activity [3]: -9%
- activity change, negative = inhibition [4, 14]: -6.26%
- activity [5]: -39.8%
- activity [6]: -4.49%
- Potency [7]: inactive
- Potency [8]: inactive
- Potency [9]: inactive
- Potency [10]: inactive
- Potency [11]: inactive

SMILES: Nc1ncnc2c1c(-c1cccc(OCc3ccccc3)c1)cn2C1CC(CN2CCCC2)C1 (stereo unspecified)
- Potency [1]: 11.8 µM (active)
- Potency [2]: 10.5 µM (active)
- activity [3]: -58.1%
- Potency [4, 14]: 27.1 µM (active)
- activity [5]: -68.2%
- activity [6]: -98.1%
- Potency [7]: inactive
- Potency [8]: inactive
- Potency [9]: inactive
- Potency [10]: inactive
- Potency [11]: inactive

SMILES: CC(C)C[C@H](NC(=O)CNC(=O)c1cc(Cl)ccc1Cl)B(O)O
- Potency [12]: 1.29 µM (active)

SMILES: O=c1c2ccccc2nc2n1CCc1c-2[nH]c2ccccc12
- outcome [13]: inactive

SMILES: C[C@]1(CO)CN(c2cc(C(=O)Nc3ccc4c(c3)-c3c(c(C(N)=O)nn3-c3ccc(F)cc3)CC4)c(Cl)cn2)C[C@@]1(C)CO
- Potency [1]: 3.25 µM (active)
- Potency [2]: 3.25 µM (active)
- Potency [7]: inactive
- Potency [8]: inactive
- Potency [9]: inactive
- Potency [10]: inactive
- Potency [11]: inactive

SMILES: CC(C)c1nn(-c2c(Cl)cccc2Cl)c2nc(Cc3ccc(OCCO)cc3)[nH]c(=O)c12
- Potency [1]: 45.9 nM (active) and 46.8 nM (active)
- Potency [2]: 25.8 nM (active) and 41.7 nM (active)
- Potency [7]: inactive
- Potency [8]: inactive
- Potency [9]: inactive
- Potency [10]: inactive
- Potency [11]: inactive

SMILES: c1cc(-c2cnn3cc(-c4ccc(OCCN5CCCCC5)cc4)cnc23)ccn1
- Potency [1]: 3.66 µM (active) and 3.72 µM (active)
- Potency [2]: 2.91 µM (active) and 3.32 µM (active)
- Potency [7]: inactive
- Potency [8]: inactive

SMILES: CNC(=O)c1ccccc1Nc1nc(Nc2ccc(N3CCOCC3)cc2OC)ncc1Cl
- Potency [1]: 2.05 µM (active) and 2.35 µM (active)
- Potency [2]: 649 nM (active) and 1.05 µM (active)
- Potency [7]: inactive
- Potency [8]: inactive
- Potency [9]: inactive
- Potency [10]: 1.89 µM (active)
- Potency [11]: inactive

SMILES: COc1cccc(-c2ccc(NC(=O)C3=C(C(=O)O)CCC3)c(F)c2)c1
- Potency [1]: 5.78 µM (active) and 2.95 µM (active)
- Potency [2]: 6.49 µM (active) and 3.72 µM (active)
- Potency [7]: inactive
- Potency [8]: inactive
- Potency [9]: 5.36 µM (active)
- Potency [10]: inactive
- Potency [11]: 12 µM (active)

SMILES: O=C(Nc1ncc(-c2cc(C(F)F)nn2-c2c(Cl)cccc2Cl)s1)C1CC1
- Potency [1]: 0.934 µM (active)
- Potency [2]: 0.417 µM (active)
- Potency [7]: inactive
- Potency [8]: inactive
- Potency [9]: inactive
- Potency [10]: inactive
- Potency [11]: inactive

SMILES: C[C@@H]1COC(Nc2ccc3ncnc(Nc4ccc(OCc5nccs5)c(Cl)c4)c3c2)=N1
- Potency [1]: 13.2 µM (active)
- Potency [2]: 11.8 µM (active)
- Potency [7]: inactive
- Potency [8]: inactive
- Potency [9]: 19 µM (active)
- Potency [10]: inactive

SMILES: COc1cc2nccc(Oc3ccc(NC(=O)C4(C(=O)Nc5ccc(F)cc5)CC4)cc3)c2cc1OC
- Potency [1]: 3.65 µM (active) and 5.25 µM (active)
- Potency [2]: 4.09 µM (active) and 4.68 µM (active)
- Potency [7]: inactive
- Potency [8]: inactive
- Potency [9]: inactive
- Potency [10]: inactive
- Potency [11]: inactive
